Assay outcomes (PubChem BioAssay)
In the library only some 4.8% were active in any assay of this set; here they are far more common.
hgDAF-12 ag = H. glycines DAF-12 receptor agonists, primary screen, cell-based, luminescence, HEK293, GAL4 fusion, UAS-luciferase. 370,000 compounds, 1.8% hits. HEK293 GAL4-hgDAF12 UAS-luciferase reporter, agonist luminescence; normalized to butyrate control. activation, % at 6.8 µM. Nuclear hormone receptor DAF-12 (Heterodera glycines), GAL4 fusion;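 active = activation above a cutoff set at the mean of all screened compounds plus 3 SD, cut at about 10% in these data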;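 also: 0% = DMSO wells and 100% = sodium butyrate wells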
ssDAF12 agonist = S. stercoralis DAF-12 nuclear receptor activators, primary screen, cell-based, luminescence, HEK293, GRIP1 co-expression, lit1-tk-luc; Nuclear hormone receptor DAF-12 (Strongyloides stercoralis); HEK293 ssDAF-12/GRIP1 lit1-tk-luc reporter; % of 3 µM dafachronic acid response; activation, % at 6.8 µM; 370,000 compounds, 1% hits;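 active = activation above the mean over all tested compounds plus 3 SD, cut at about 0.9% in these data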;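 also: 0% = DMSO-only wells and 100% = 3 µM delta7-dafachronic acid wells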
hcDAF-12 act = H. contortus DAF-12 nuclear receptor activators, primary screen, cell-based, luminescence, HEK293, lit1-tk-luc reporter; AID 652067, 2013; 370,000 compounds, 1.4% hits; activation, % at 6.8 µM; HEK293 hcDAF-12 lit1-tk-luc reporter; 0% DMSO, 100% Δ7-dafachronic acid;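 active = activation above the mean of all tested compounds plus 3 SD, cut at about 5.5% in these data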;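 also: 100% = response to 3 µM Δ7-dafachronic acid high control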
SMARCA2 act = SMARCA2 (BRM) function activators, primary screen, cell-based, luminescence, high throughput | MG213 cells, MMTV-luciferase reporter, dexamethasone, overnight | activation, % at 9.1 µM | 370,000 compounds, 1% hits | AID 652017, 2013; in the data active = activation above about 7.8%;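 also: 0% = vehicle wells and 100% = reference activator wells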
DAX1 inh-1 = DAX1 (NR0B1) inhibitors, primary screen, cell-based, HEK293, Gal4-DAX1, luciferase luminescence; Nuclear receptor subfamily 0 group B member 1 (Homo sapiens), P51843; HEK293 Gal4-DAX1 luciferase reporter; inhibition, % at 6.75 µM; 340,000 compounds, 0.99% hits; AID 504766, 2011;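 active = inhibition above the mean over all tested compounds plus 3 SD, cut at about 4.2% in these data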;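 also: 0% = DAX1-transfected cells with DMSO and 100% = empty-vector control cells with DMSO; inhibition shows as a rise in luminescence from relieved DAX1 repression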
Target sequence (P51843 207-470 limits assumed): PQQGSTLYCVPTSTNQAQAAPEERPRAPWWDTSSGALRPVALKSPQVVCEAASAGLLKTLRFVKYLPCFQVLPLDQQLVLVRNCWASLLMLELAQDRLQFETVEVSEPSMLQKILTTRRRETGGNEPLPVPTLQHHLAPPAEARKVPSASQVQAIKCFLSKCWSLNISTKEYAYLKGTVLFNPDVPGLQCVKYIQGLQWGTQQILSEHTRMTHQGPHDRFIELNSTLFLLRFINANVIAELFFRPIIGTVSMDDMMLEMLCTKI
DAX1 inh-2 = DAX1 (NR0B1) inhibitors on StAR promoter, primary screen, cell-based, luminescence, SF-1 (NR5A1), full-length DAX-1. HEK293T StAR-luciferase reporter, SF-1/DAX-1 repression relief. AID 652010, 2013. inhibition, % at 6.8 µM. 370,000 compounds, 1.1% hits;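 active = inhibition above the mean over all tested compounds plus 3 SD, cut at about 3.6% in these data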;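 also: 0% = DAX-1 cells with DMSO and 100% = cells lacking DAX-1 with DMSO; higher inhibition means more luminescence from relief of DAX-1 repression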
DAX1 inh confirm = DAX1 (NR0B1) inhibitors relieving SF-1 repression, confirmation, cell-based, luminescence, HEK293T, full-length DAX-1, SF-1 activated StAR promoter; inhibition, % at 6.8 µM; 2,400 compounds, 87% hits; AID 652134, 2013; HEK293T StAR-promoter luciferase reporter, SF-1/DAX-1 repression; shares compounds with DAX1 inh-2;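 active = inhibition above the average of every tested compound plus 3 SD, cut at about 3.8% in these data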;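 also: 0% = DAX-1 cells with DMSO and 100% = no DAX-1 control cells with DMSO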
SF1 mutant ctr = StAR reporter signal changes without DAX1, counter-screen for DAX1 inhibitor project, cell-based, luminescence, AF-2 mutant SF-1, transactivation; shares compounds with DAX1 inh-2; AID 652136, 2013; inhibition, % at 6.8 µM; 2,400 compounds, 78% hits; HEK293 StAR-luciferase, SF-1 AF2 mutant;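 active = inhibition above the mean of all tested compounds plus 3 SD, cut at about 3% in these data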;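 also: 0% = DAX-1 transfected cells with DMSO and 100% = cells without DAX-1 with DMSO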
Numbers without * were called inactive.

Screening C/C(=N\NC(=O)c1cc2c(s1)CCC(C)C2)c1ccc[nH]1 (configuration not stated) returned hgDAF-12 ag 8, ssDAF12 agonist 0, hcDAF-12 act 6, SMARCA2 act 2, DAX1 inh-1 2, DAX1 inh-2 6.2*, DAX1 inh confirm 7.3* and SF1 mutant ctr 4.4*.
`COc1cccc2cc(C(=O)N3CCCCC3C)c(=O)oc12` (configuration not stated) gave hgDAF-12 ag 1, ssDAF12 agonist -1, hcDAF-12 act 0, SMARCA2 act 0, DAX1 inh-1 1 and DAX1 inh-2 0.
Screening c1ccc2cc(OCc3nc4ccccc4[nH]3)ccc2c1 returned hgDAF-12 ag 11*, ssDAF12 agonist 0, hcDAF-12 act 4, SMARCA2 act 0, DAX1 inh-1 3, DAX1 inh-2 4.8*, DAX1 inh confirm 15* and SF1 mutant ctr 7.6*.
Cc1ccc2nc(SC(C)C(=O)N3CCOCC3)[nH]c2c1 (configuration not stated) was read as hgDAF-12 ag 11*, ssDAF12 agonist -1, hcDAF-12 act 4, SMARCA2 act 3, DAX1 inh-1 2, DAX1 inh-2 7.3*, DAX1 inh confirm 6.2* and SF1 mutant ctr 5.0*.
O=C(O)CCSc1nnnn1-c1ccccc1 was read as hgDAF-12 ag -1, ssDAF12 agonist -1, hcDAF-12 act 0, SMARCA2 act -1, DAX1 inh-1 1 and DAX1 inh-2 0.
For Cc1cc(C)c2nc(N3CCN(C(=O)c4ccco4)CC3)sc2c1 the results were hgDAF-12 ag 5, ssDAF12 agonist -1, hcDAF-12 act -1, SMARCA2 act 4, DAX1 inh-1 2, DAX1 inh-2 5.0*, DAX1 inh confirm 4.4* and SF1 mutant ctr 2.
`Cc1ccc(NC(=O)CCCNC(=O)c2ccc(Cl)cc2)c(O)c1` gave hgDAF-12 ag 8, ssDAF12 agonist 1, hcDAF-12 act 6.4*, SMARCA2 act 1, DAX1 inh-1 0, DAX1 inh-2 5.3*, DAX1 inh confirm 4.1* and SF1 mutant ctr 3.7*.
`O=C(N/N=C/c1sc(=O)[nH]c1-[n+]1ccccc1)c1ccccc1[O-]` gave hgDAF-12 ag 1, ssDAF12 agonist -1, hcDAF-12 act 1, SMARCA2 act -2, DAX1 inh-1 -1 and DAX1 inh-2 1.
For Nc1ccn([C@@H]2O[C@H](C(=O)N[C@H](Cc3ccccc3)C(=O)NCC(F)(F)F)[C@@H](O)[C@H]2O)c(=O)n1 the results were hgDAF-12 ag 0, ssDAF12 agonist -1, hcDAF-12 act -1, SMARCA2 act 0 and DAX1 inh-2 0.
Screening COc1ccc(C(CNC(=O)c2cccc(S(=O)(=O)N3CCCC3)c2)N2CCCC2)cc1 (configuration not stated) returned hgDAF-12 ag 3, ssDAF12 agonist -1, hcDAF-12 act 0, SMARCA2 act -4, DAX1 inh-1 1, DAX1 inh-2 5.6*, DAX1 inh confirm 3 and SF1 mutant ctr 3.
COc1ccc(C2CC2/C(=N/O)c2ccccn2)cc1 (configuration not stated) was read as hgDAF-12 ag 5, ssDAF12 agonist 0, hcDAF-12 act 1, SMARCA2 act 0, DAX1 inh-1 1 and DAX1 inh-2 2.
`Cc1ccccc1N=C1Nc2ccccc2N[C@]12C[C@H]1CCC(=O)N3CC[C@@H](C2)[C@@H]13` gave hgDAF-12 ag 2, ssDAF12 agonist 0, hcDAF-12 act 3, SMARCA2 act 2, DAX1 inh-1 0 and DAX1 inh-2 1.
O=C(COc1ccc(S(=O)(=O)NCc2ccccc2)cc1Cl)NCc1ccccn1 was read as hgDAF-12 ag -2, ssDAF12 agonist -2, hcDAF-12 act -2, SMARCA2 act -2, DAX1 inh-1 -2 and DAX1 inh-2 0.
`O=[N+]([O-])c1ccc(F)cc1OCc1nc(-c2cccs2)no1` gave hgDAF-12 ag 12*, ssDAF12 agonist 1.1*, hcDAF-12 act 6.1*, SMARCA2 act 0, DAX1 inh-1 4, DAX1 inh-2 6.9*, DAX1 inh confirm 8.7* and SF1 mutant ctr 4.8*.
Screening Nc1ccc(CSc2ccc(Cl)cc2)c(Cl)c1 returned hgDAF-12 ag 11*, ssDAF12 agonist 0, hcDAF-12 act 3, SMARCA2 act 1, DAX1 inh-1 3, DAX1 inh-2 7.3*, DAX1 inh confirm 13* and SF1 mutant ctr 7.6*.
O=c1[nH]cnc2nn(C3OC(CO)C(O)C3O)nc12 (configuration not stated) was read as hgDAF-12 ag 2, ssDAF12 agonist -1, hcDAF-12 act 1, SMARCA2 act -2 and DAX1 inh-2 0.
Screening O=C(c1cc(C2CC2)on1)N(C1CCCCC1)C1CCOCC1 returned hgDAF-12 ag -2, ssDAF12 agonist -2, hcDAF-12 act -1, SMARCA2 act -2 and DAX1 inh-2 1.
For O=[N+]([O-])c1cccc(-c2ccc(C(=S)N3CCN(c4ccccc4)CC3)o2)c1 the results were hgDAF-12 ag 1, ssDAF12 agonist -1, hcDAF-12 act -1, SMARCA2 act 4 and DAX1 inh-2 -1.
Screening COc1ccc(-c2csc(-c3ccc(C(=O)O)cc3)n2)cc1 returned hgDAF-12 ag 12*, ssDAF12 agonist 1, hcDAF-12 act 4, SMARCA2 act 2, DAX1 inh-1 3, DAX1 inh-2 4.7*, DAX1 inh confirm 12* and SF1 mutant ctr 7.0*.
COc1ccc(C(=O)Nc2nc3ccc(OC)cc3s2)cc1 was read as hgDAF-12 ag 8, ssDAF12 agonist -1, hcDAF-12 act 1, SMARCA2 act 4, DAX1 inh-1 2 and DAX1 inh-2 1.
For CCC(C)N(C(=O)CN1C(=O)C2CCCCN2C(=O)c2ccccc21)C(C)CC (configuration not stated) the results were hgDAF-12 ag -1, ssDAF12 agonist -1, hcDAF-12 act -2, SMARCA2 act -5 and DAX1 inh-2 -1.
Screening Cc1ccc(OCc2nnc(SCC(=O)Nc3ccc(S(N)(=O)=O)cc3)n2-c2ccc(Cl)cc2)cc1 returned hgDAF-12 ag -3, ssDAF12 agonist -1, hcDAF-12 act -2, SMARCA2 act -5 and DAX1 inh-2 0.
